High-throughput results: PubChem BioAssay, National Center for Advancing Translational Sciences (NCATS)
The list is not random: actives were taken first. Their share in the collection is about 2.3%.
Tau fibril FP: tau fibrillization inhibition (FP); 280,000 compounds, 0.39% hits; Potency, µM (top dose mostly 57.7 µM), for inactives: top-dose activity, negative = inhibition, most hits filed as inhibitors; K18 P301L tau heparin fibrillization, Alexa594 FP, 6 h; note: potency is the fitted concentration of half-maximal effect; nearly all actives have a fitted effect of over 55% in size
Target sequence (P10636 561-689 P618L limits assumed): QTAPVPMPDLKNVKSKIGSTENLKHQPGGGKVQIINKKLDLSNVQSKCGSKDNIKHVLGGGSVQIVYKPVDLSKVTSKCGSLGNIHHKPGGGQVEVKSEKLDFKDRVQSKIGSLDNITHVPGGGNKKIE
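Human K18 P301L fragment (15 uM unlabeled plus 0.24 uM Alexa 594-labeled) in 100 mM sodium acetate pH 7 with compound, aggregation induced by 20 uM heparin for 6 hr at 37 C. ThT (30 uM) added for 1 hr, then Alexa 594 FP read.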
USP1-UAF1 inh: inhibitors of human USP1/UAF1 deubiquitinase | Potency, µM (highest dose often 57.1 µM), inactives show top-dose activity change, negative = inhibition, actives largely listed as inhibitors | recombinant USP1/UAF1, Ub-Rhodamine cleavage fluorescence | 390,000 compounds, 0.23% hits | O94782; note: potency is the fitted concentration of half-maximal effect; nearly all actives have a fitted effect of over 60% in size
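USP1/UAF1 complex at 1 nM was preincubated with compound for 15 min at room temperature, then Ub-Rho substrate (150nM final) was added. Fluorescence (480/540 nm) was read kinetically, 6 reads every 60 seconds.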
Tau fluor cs: counter-screen for tau fibril formation inhibitors; 280,000 compounds, 0.93% hits; AID 1463; tau K18 P301L Alexa594 fluorescence, heparin fibrillization; Potency, µM (highest dose often 57.7 µM), for inactives: top-dose activity change, negative = decrease; note: potency is the fitted concentration of half-maximal effect; nearly all actives have a fitted effect of over 55% in size
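Human tau K18 P301L (15 uM unlabeled, 0.24 uM Alexa 594-labeled) in 100 mM sodium acetate pH 7 with 20 uM heparin, 6 hr at 37 C. ThT 30 uM added, 1 hr ambient; Alexa 594 FP and total fluorescence read at 555/632 nm.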
Tau ThT inhib: blocks human tau fibril formation measured by thioflavin T | AID 1460 | 270,000 compounds, 2.1% hits | recombinant tau K18 P301L (four-repeat tau fragment), heparin-induced fibrillization, ThT fluorescence | Potency, µM (highest dose often 57.4 µM), inactives show top-dose activity, negative = inhibition, most hits filed as inhibitors | P10636; note: potency is the fitted concentration of half-maximal effect; nearly all actives have a fitted effect of over 55% in size
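Aggregation was driven by heparin (20 uM final) acting on recombinant tau […] bearing P301L in 100 mM sodium acetate pH 7; fibrils were detected with Thioflavin T.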
FBPA coupling cs: coupling enzyme interference in Giardia aldolase counter-screen | 290,000 compounds, 0.67% hits | AID 2472 | activity change, negative = inhibition, % at 58.2 µM, hits read low | coupling enzyme system counterscreen, AmpLite Red fluorescence; in the data active = activity change below about -30%
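First, compound is pin-transferred into glyceraldehyde-3-phosphate coupling-enzyme reagent at 57.5 uM final and held 10 min at RT. Next, substrate, coupling system and AmpLite Red are added. After 20 min RT, fluorescence (525/598 nm) is read.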
* hit, by the source's call; ? = inconclusive; . = no result given; [ ] = dose if it differs, or a comment. Unless noted, calls come from the whole dose curve; as a rule, active = well fitted curve in the direction sought with a large enough effect; inconclusive = small, poorly fitted or top-dose-only effect, or another doubt; inactive = no such curve, though single readings can be large; an effect the other way counts as inactive or inconclusive. % is set by controls: 0 for no effect and ±100 for the full control effect.

SMILES	Tau fibril FP	USP1-UAF1 inh	Tau fluor cs	Tau ThT inhib	FBPA coupling cs
Cc1ccc(CCNC(=O)CCCn2c(=O)c3ccccc3n(Cc3ccccc3C#N)c2=O)cc1	0%	-27%	-3%	0%	.
CC(C)(C)C(=O)CSc1nc2c(c(-c3cccs3)c1C#N)CCC2	0%	-24%	-18%	-10%	-1
O=C(Nc1ccc(Cl)cc1)Nc1cccc2nsnc12	14µM*	2%	?	?	-6
O=C1CCCC2=C1C(c1cccs1)Nc1ccc3ncccc3c12 (centres undefined)	7%	-16%	-9%	-8%	-4
CC1=[N+](C)c2ccc3ccccc3c2C1(C)C	1%	-15%	?	14µM*	-14
Nc1cc(Cl)ccc1N1CCCCC1	3%	-12%	1%	3%	0
O=C(Nc1ccc2ccccc2c1)C(=O)C1C(=O)Nc2ccccc21 (centres undefined)	3%	.	-25%	4µM*	1
Cc1ccc(-c2nc3ccccc3o2)cc1NC(=O)Cc1ccc(Cl)cc1	-4%	-21%	0%	7%	.
O=C(/C=C/c1ccco1)NC(=S)Nc1ccccn1	0%	-12%	-22%	?	-4
Cc1ccsc1C(=O)OCC(=O)NCc1cccs1	.	-6%	.	.	.
Cc1c(C(=O)c2ccc(F)cc2F)c2ccccn2c1CCC#N	.	-23%	.	.	-40*
Cc1nc(C)c(-c2csc(Nc3cccc(O)c3)n2)s1	?	-27%	18µM*[quencher]	4.5µM*	-3
COc1ccc(-c2nc(SCC(=O)NC3CCCC3)c(-c3ccc(F)cc3)[nH]2)cc1	8%	2%	14µM*[quencher]	?	.
N=c1oc2c3c4c(cc2cc1C(=O)Nc1ccccc1)CCCN4CCC3	0%	10µM*	10%	-1%	-9
CN(C)c1ccc(CNC(=O)C(Cc2ccccc2)NS(=O)(=O)c2ccc3c(c2)oc(=O)n3C)cc1 (centres undefined)	6%	-13%	-21%	0%	.
CCOC(=O)c1cnc2ccc(Cl)cc2c1Nc1ccc(N2CCOCC2)cc1	-12%	-6%	?	16µM*	.
CCOc1ccccc1N1CCN(C(=O)c2cc(-c3cc(OC)ccc3OC)nc3ccccc23)CC1	.	16µM*	.	.	.
N=c1n(CCN2CCOCC2)c2ccccc2n1CC(=O)c1ccc(Cl)c(Cl)c1	1%	-22%	-1%	-12%	-31*
CC(=O)N(C)c1ccc(N=Cc2c(O)ccc3ccccc23)cc1	.	-17%	.	.	-21
COC(=O)N[C@H](C[N+](=O)[O-])C(C)(C)C	-2%	.	-3%	-2%	-1
CC(=O)[C@@H]1[C@@H](C(=O)c2ccccc2)[C@]2(C(=O)Nc3ccccc32)[C@H]2C=Cc3cc(F)ccc3N12	-13%	-19%	-12%	?	-4
COc1ccc(CC(=O)N2CCN(C(=O)Cc3ccc(OC)cc3)CC2)cc1	-5%	-18%	-2%	-6%	0
CC(C)n1c(CSCc2ccc(Cl)cc2Cl)n[nH]c1=S	-2%	-16%	-24%	-16%	4
C[N+]1=C(/C=C/Nc2ccccc2Cl)C(C)(C)c2ccccc21	?	-16%	?	28µM*	0
O=C(c1ccc2c(c1)N(Cc1cccc(Cl)c1)C(=O)c1ccccc1S2=O)N1CCN(c2cccc(C(F)(F)F)c2)CC1 (centres undefined)	-9%	-18%	-8%	-7%	.
SMILES	Tau fibril FP	USP1-UAF1 inh	Tau fluor cs	Tau ThT inhib	FBPA coupling cs
COc1ccc(CCNC(=O)CSc2nnnn2-c2cccc(C(C)=O)c2)cc1OC	-6%	-27%	-13%	-7%	.
Cc1ccccc1Nc1c(-c2ccccc2O)nc2sccn12	?	-16%	13µM*[quencher]	-13%	.
CC(=O)c1ccc(NC(=O)c2cc3sccc3n2Cc2ccc(Cl)cc2)cc1	10µM*	-21%	?	-15%	.
CCOc1ccccc1/C=N/NC(=O)Cc1csc(Nc2cccc(C(F)(F)F)c2)n1	11%	-21%	20µM*[quencher]	-17%	-5
CCOC(=O)N1CCc2c(sc(NCc3ccc(OC)c(Br)c3)c2C(=O)Nc2cc(OC)ccc2OC)C1	-2%	-7%	?	14µM*	.
CN(C)c1ccc(N2CN=C3SCC(=O)N3C2)cc1	13µM*	-9%	?	5µM*	-51*
CNC(=S)N=Nc1c(O)[nH]c2ccc(C(C)C)cc12	-3%	1%	?	16µM*	-2
CCOc1ccc(CCNC(=O)c2ccc3[nH]c(C)c(C)c3c2)cc1	16%	?	25µM*[quencher]	?	.
COC(=O)CCC(=O)OC1(C)C(=O)C2=CN(CCc3ccccn3)C(c3ccc(OC)cc3)=CC2=C(Br)C1=O (centres undefined)	1%[11.6 µM]	?	-9%[11.6 µM]	-9%[11.5 µM]	-8
COc1ccccc1-c1cnnc(N/N=C/c2ccc(-c3cccc(Br)c3)o2)n1	0%	-11%	?	3.5µM*	2
Cc1cc(/C=C2/C(=O)NN(c3ccccc3)C2=O)c(C)n1-c1ccc(O)cc1	11%	-12%	-22%	13µM*	2
Cc1ccc(CNC(=O)Cn2ncc3c(C)n(Cc4ccc(Cl)cc4)c(C)c3c2=O)cc1	-3%	-8%	-4%	-4%	.
CCOC(=O)N1CCN(C2=C(NS(=O)(=O)c3ccc(C)cc3)C(=O)c3ccccc3C2=O)CC1	.	22µM*	.	.	.
Cc1ccc2[nH]c(C)c(CC(=O)O)c2c1	3%	-3%	-18%	?	-40*
CCCCCC(=O)Nc1nc(C)c(-c2csc(Nc3cc(OC)ccc3OC)n2)s1	15%	-9%	11µM*[quencher]	16µM*	0
COc1cccc(NC(=O)Nc2cc(-c3cn4cccnc4n3)ccc2OC)c1	-4%	-24%	20µM*[quencher]	?	.
Oc1cccc(NC(=S)Nc2ccc(SC(F)F)cc2)c1	-3%	5%	?	-8%	0
Cc1cccc(N=Nc2c(C)[nH]n(C(N)=S)c2=O)c1C	10%	.	-9%	7.9µM*	0
CCN(CC)c1ccc(/C=C2/C(=O)c3ccc(C(=O)O)cc3C2=O)cc1	?	13µM*	-11%	3.2µM*	2
CC(C)=NNc1nc(-c2ccccc2)cs1	-3%	-20%	10%	1%	1
O=C(/C=C/c1ccco1)NC(=S)Nc1ccccc1O	-20%	-14%	?	22µM*	0
Nc1nc(Nc2cccc(C(F)(F)F)c2)sc1C(=O)c1ccccc1	5%	-3%	?	-9%	.
COC(=O)c1c(NC(=O)CCCOc2ccccc2C)sc2c1CCC2	-4%	-22%	-13%	-18%	.
COC(=O)C1=C(C)NC(=O)/C1=C\c1ccc2c(c1)OCO2	7%	-25%	-15%	13µM*	1
O=c1c(-c2ccccc2)coc2cc(O)cc(O)c12	?	.	?	-101%	-35*
